Screens deposited in PubChem BioAssay by The Scripps Research Institute Molecular Screening Center.
HTR2A ag – mouse HTR2A agonism via beta-arrestin recruitment; activation, % at 7.6 µM; AID 624169; P35363; actives 0.66% (n = 360,000); CHO-K1 mHTR2A beta-arrestin complementation, luminescence; percent of 30 µM serotonin response;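 active = activation above a run cutoff, the mean activation of all tested compounds plus 3 SD, cut at about 14% in these data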;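 note: 0% = plate median of compound wells and 100% = 30 µM serotonin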
MOR-DOR inv ag – inverse agonists of human mu-delta opioid receptor heterodimerization | cell-based MOR-DOR heterodimer luminescence, inverse agonism | actives 0.21% (n = 340,000) | inhibition, % at 9.3 µM | P35372+P41143; in the data active = inhibition above about 22%, passing the limit was not always enough;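 note: 0% = cells with DMSO and 100% = wells without cells with DMSO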
sPLA2-III inh – Blocks human group III sPLA2 activity. Q9NZ20. inhibition, % at 12.2 µM. actives 0.56% (n = 370,000). QFRET BODIPY PC-A2 liposome hydrolysis, fluorescence;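 active = inhibition above mean plus 3 SD of compounds lying within the high and low control bounds, cut at about 19% in these data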;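 note: 0% = median of test compound wells and 100% = no enzyme DMSO wells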
Target sequence (Q9NZ20 whole entry, looked up): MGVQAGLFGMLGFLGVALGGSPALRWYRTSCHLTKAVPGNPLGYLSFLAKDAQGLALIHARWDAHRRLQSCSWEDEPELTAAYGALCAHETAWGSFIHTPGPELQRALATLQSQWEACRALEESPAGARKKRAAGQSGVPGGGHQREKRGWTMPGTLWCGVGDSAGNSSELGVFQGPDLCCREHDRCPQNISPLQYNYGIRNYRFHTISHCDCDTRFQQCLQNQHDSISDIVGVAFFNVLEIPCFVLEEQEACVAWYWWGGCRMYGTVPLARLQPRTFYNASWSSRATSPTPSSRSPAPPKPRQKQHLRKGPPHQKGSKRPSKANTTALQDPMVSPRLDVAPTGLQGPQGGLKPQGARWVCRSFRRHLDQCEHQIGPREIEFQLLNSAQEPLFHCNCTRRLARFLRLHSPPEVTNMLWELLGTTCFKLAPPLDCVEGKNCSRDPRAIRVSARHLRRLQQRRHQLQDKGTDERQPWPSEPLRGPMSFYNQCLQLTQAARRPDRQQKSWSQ
HTR5A inv ag – inverse agonist of human HTR5A in OPRM1-OPRD1 counter-screen | HTR5A cell line, luminescence, inverse agonism | inhibition, % at 9.3 µM | actives 0.083% (n = 340,000) | AID 504634; in the data active = inhibition mostly above about 23%, no sharp cut-off; inactive = mostly below about 18%;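 note: 0% = cells with DMSO and 100% = no-cell wells with DMSO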
MOR-DOR ag – agonists of human mu-delta opioid receptor heterodimerization; AID 504326; actives 0.3% (n = 340,000); activation, % at 9.3 µM; cells, OPRM1-OPRD1 heterodimerization, luminescence; P35372+P41143;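 note: 0% = vehicle-treated cells and 100% = reference agonist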
HTR5A ag ctr – activates human HTR5A in OPRM1-OPRD1 agonist counter-screen | HTR5A agonist assay, luminescence, cell-based | AID 504692 | activation, % at 9.3 µM | actives 0.61% (n = 340,000); in the data active = activation mostly above about 9.5%, no sharp cut-off; inactive = mostly below about 7.6%;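 note: 0% = cells with vehicle only and 100% = reference agonist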
MOR-DOR ag conf – confirmation of human OPRM1-OPRD1 heterodimerization agonists; actives 45% (n = 830); shares compounds with MOR-DOR ag; AID 504904; cells, MOR-DOR heterodimerization, luminescence complementation; activation, % at 9.3 µM;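 note: 0% = vehicle-treated cells and 100% = reference agonist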
HTR5A ag counter – HTR5A agonism, opioid heterodimer counter-screen; shares compounds with MOR-DOR ag; HTR5A agonist counterscreen, cell luminescence; actives 8% (n = 830); activation, % at 9.3 µM; AID 504905; in the data active = activation above about 17%;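 note: 0% = vehicle-treated cells and 100% = reference agonist response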
Numbers without * were called inactive; i = inactive; nt = not tested or not shown. Sampled rows, rich in hits. Any-hit rate of the full collection: about 2.2%. Cut-off read from the data, not from the text of the source, unless noted: active = activation above about 18%; inactive = the rest.

SMILES	HTR2A ag	MOR-DOR inv ag	sPLA2-III inh	HTR5A inv ag	MOR-DOR ag	HTR5A ag ctr	MOR-DOR ag conf	HTR5A ag counter
O=[N+]([O-])c1ccc(SNc2ccccc2)c([N+](=O)[O-])c1	-3	-102	10	-15	20*	4	13	6
COC(=O)[C@H]1C[C@H](OC(=O)NCC2CCCCC2)[C@@]2(O)CN(S(=O)(=O)c3ccc(C)cc3)CC2[C@H]1C(=O)OC (stereo partly specified)	-1	nt	4	nt	nt	nt	nt	nt
CSCCCNC(=O)c1ccc(OC2CCN(CCc3ccccc3)CC2)cc1	-9	-110	-7	-12	22*	0	32*	2
COc1cccc(/C=C2\CC3(OC(=O)c4cccc(F)c4)CCCN2C3)c1 (stereo unspecified)	nt	nt	-8	nt	nt	nt	nt	nt
CC(CC(=O)N(CCC1=CCCCC1)c1c(N)n(Cc2ccccc2)c(=O)[nH]c1=O)c1ccccc1 (stereo unspecified)	6	-257	12	-17	39*	-4	33*	10
CCn1cc(CN2CCCC(C(=O)Nc3ccc(-c4nc5ccccc5[nH]4)cc3)C2)c(C)n1 (stereo unspecified)	-3	-165	-10	12	31*	4	1	-3
COc1ccc(/C=C/C(=O)c2ccc(C)c([N+](=O)[O-])c2)cc1O	-2	-34	-57	8	6	-2	nt	nt
CCOc1ccc(-n2c(SCC(=O)Nc3ccc(S(=O)(=O)Nc4nccs4)cc3)nnc2-c2ccco2)cc1	nt	nt	-38	nt	nt	nt	nt	nt
Cc1cccc(-n2ncc3c2CCCC3NC(=O)CCN2CCCCO2)c1C (stereo unspecified)	1	15	-6	-13	-3	5	nt	nt
O=C(CCn1nnc(-c2cccs2)n1)NCc1ccco1	nt	nt	-2	nt	nt	nt	nt	nt
COc1ccc(C2=NN(CN3C(=O)C(=O)c4ccccc43)C(c3ccc(Br)cc3)C2)cc1 (stereo unspecified)	0	21	-2	-9	-4	-3	nt	nt
Cc1ccc(OC(=O)c2cccc([N+](=O)[O-])c2)c(-n2nc3ccccc3n2)c1	0	15	-3	6	-2	-2	nt	nt
COC(=O)c1cn(-c2ccc(-c3noc4c3C(=O)N(CC(=O)N3CCOCC3)CC4)cc2)nn1	nt	nt	-2	nt	nt	nt	nt	nt
Cc1sc(NC(=O)CSc2nnc3scc(-c4ccccc4)n23)c(C#N)c1C	2	-105	1	-27	19*	3	0	3
CN(C)CCCN(C(=O)c1ccc(S(=O)(=O)N2CCc3ccccc32)cc1)c1nc2ccc(F)cc2s1	-11	i	-14	-42	179*	5	-3	-7
O=C(Nc1ccc(F)cc1F)c1cccn1-c1ncc(C(F)(F)F)cc1Cl	1	-21	2	17	4	3	nt	nt
CN1Cc2nnn(Cc3ccccc3)c2-c2ccccc2S1(=O)=O	nt	nt	6	nt	nt	nt	nt	nt
CN(C)C(CNC(=S)Nc1ccc(F)cc1)c1cccnc1 (stereo unspecified)	-2	i	4	9	112*	2	-2	-3
CCOC(=O)C1(CC2CCCCO2)CCN(Cc2c(C)cc(C)cc2-n2cccn2)CC1 (stereo unspecified)	-7	i	4	-29	199*	9	267*	2
Cc1cccc(-n2nc(C(=O)c3ccco3)cc(-c3nc4ccccc4[nH]3)c2=N)c1	2	-222	18	3	31*	-1	1	0
COc1cc(/C=N/Nc2ccccc2[N+](=O)[O-])cc(OC)c1O	-4	-19	-6	-9	4	3	nt	nt
Cn1c(SCC(=O)Nc2ccc(F)cc2)nc2c([nH]c3ccccc32)c1=O	11	-129	11	-12	25*	4	18*	5
CC(C)=CCN1CCN(Cc2nc(C(C)C)cs2)CC1CCO (stereo unspecified)	-2	2	-6	9	0	0	nt	nt
Cc1sc(NC(=O)CSc2nnc(COc3ccccc3)n2C)c(C#N)c1C	-1	-82	4	-9	13	3	nt	nt
Cc1ccc(NC(=O)CSc2nc3c([nH]c4ccccc43)c(=O)n2C)cc1	-5	-185	-2	-7	31*	3	-4	1
SMILES	HTR2A ag	MOR-DOR inv ag	sPLA2-III inh	HTR5A inv ag	MOR-DOR ag	HTR5A ag ctr	MOR-DOR ag conf	HTR5A ag counter
O=C(CCl)N(CCCNC(=O)C(F)(F)F)c1ccc([N+](=O)[O-])cc1	1	-94	4	-8	18*	-1	28*	29*
OC(CNC1CCCc2ccccc21)COc1c(Cl)cccc1Cl (stereo unspecified)	-4	-142	-7	1	20*	0	4	16
Cc1cc(/C=C2/C(=O)NN(c3ccccc3)C2=O)c(C)n1-c1cccc(O)c1	2	-143	-7	-1	20*	1	-1	-3
Cc1ccc(/C=N/NC(=O)CSc2nc3ccccc3c(=O)n2-c2ccccc2C)s1	3	-16	-5	9	3	-4	nt	nt
O=C(NNc1ccccc1)OCc1ccccc1	-3	nt	4	nt	nt	nt	nt	nt
CN(C)CCCN(C(=O)c1ccc(S(=O)(=O)N2CCc3ccccc3C2)cc1)c1nc2c(F)cccc2s1	-5	-351	-13	11	107*	-4	-1	-2
Oc1ccc(-c2csc(Nc3ncccn3)n2)cc1	2	-110	-21	-18	23*	6	-2	-3
O=C(NC1CC1)c1ccccc1NC(=O)c1ccccc1OC(F)F	3	nt	2	nt	nt	nt	nt	nt
Cc1cc(C)c(NC(=O)Cn2nnc(C(=O)NCc3cccs3)c2N)c(C)c1	12	-123	1	-41	22*	0	0	-4
Cc1nc(N2CCCCC2C)c2nnn(Cc3ccccc3)c2n1 (stereo unspecified)	nt	nt	-3	nt	nt	nt	nt	nt
Cc1ccc(COn2c(-c3ccc(Cl)cc3Cl)nc3ncccc32)cc1	3	-433	-4	-4	77*	1	1	35*
CN(C)C(CNC(=O)c1ccc2nc[nH]c2c1)c1ccccc1 (stereo unspecified)	2	-126	-5	-12	25*	4	7	8
C=CCN1[C@@H](C)COc2cc(N3CCCC3)ccc2S1(=O)=O	nt	nt	1	nt	nt	nt	nt	nt
CN(C)S(=O)(=O)c1ccc(-c2csc(N/N=C/c3ccc(O)cc3)n2)cc1	0	-201	6	-30	38*	11	157*	4
COc1cccc2sc(NN)nc12	-2	-6	12	0	1	0	nt	nt
COC(=O)C1=C(C)N(Cc2ccc(C(F)(F)F)cc2)C(=NCc2ccccc2)NC1c1cccc(Cl)c1 (stereo unspecified)	nt	nt	-1	nt	nt	nt	nt	nt
C=CCn1c(O)c(C2=c3ccccc3=NC2=O)sc1=Nc1ccc(O)cc1	-2	-195	-1	21	38*	-8	15	3
COc1ccc(C[C@H]2CN3C(=NC[C@@H]3Cc3ccccc3)N2CCNC(=O)c2ccc(C)c(Br)c2)cc1	-2	-126	nt	1	22*	8	0	-2
COc1cc2c(cc1NC(=O)C(C)Sc1ccc(NC(C)=O)cc1)oc1ccccc12 (stereo unspecified)	-6	-114	-31	-8	20*	2	0	-1
